From PubChem BioAssay AID892 (National Center for Advancing Translational Sciences (NCATS), 2007)
About 20 (0.03%) of roughly 75,000 compounds were called active. These entries were drawn from the full list. Values without a mark were called inactive. Calls come from the whole dose curve; as a rule, active = well fitted inhibition curve with a large enough effect; inconclusive = small, poorly fitted or top-dose-only effect; inactive = no such curve, though single readings can be large or run the other way.

biological target: Breast cancer type 1 susceptibility protein (Homo sapiens) (UniProt P38398); assay: qHTS Assay for Inhibitors of BRCT-Phosphoprotein Interaction (Red Fluorophore); details: BRCT-phosphopeptide binding, red fluorescence polarization; series mostly up to 76.9 µM; activity change, negative = inhibition: at the top concentration
Description: NIH Molecular Libraries Screening Centers Network [MLSCN]
NIH Chemical Genomics Center [NCGC]
PI Name: Natarajan, Amarnath; University of Texas
A complex of BRCT (C-terminal portion of BRCA1, MW ~35 kDa, His-tagged) and fluorescently labeled pBACH1 phosphorylated 10 aa peptide fragment of BACH1, a helicase implicated in DNA repair, is incubated with library members. Inhibitors of BRCT-pBACH1 binding are detected by a decrease in the fluorescence polarization (FP) of the fluorophore. In order to minimize the effect of fluorescence artifacts and to increase the overall robustness of the screen, the compound library members were incubated in separate reactions with rhodamine-labeled probe-protein complexes. Protein and labeled probes were supplied by Dr. Amarnath Natarajan, Department of Pharmacology and Toxicology, University of Texas Medical Branch Galveston, TX.
Assay Buffer: 16mM Na2HPO4, 4 mM NaH2PO4, 150 mM NaCl, 1 mM EDTA, 1 mM DTT, 0.02% NaN3, and 0.01% Tween 20 at pH 7.3.
Assay Controls: 100 nM TAMRA labeled decapeptide dispensed into columns 3 and 4 to generate negative control (full inhibition of
binding, -100 % activity). 100 nM labeled decapeptide/100 nM protein in columns 1, 2, 5 - 48. Titration of unlabeled decapeptide control (from 10 mM, then 1:2 dilution in duplicate) pin-transferred to column 2, rows 1 to 16. Column 1 is neutral.
Three uL of reagents were dispensed to 1536-well Greiner black solid-bottom plates. Compounds and controls (23 nL) were transferred via Kalypsys PinTool. The plates were incubated for 12 min at room temperature, and then read on ViewLux (Perkin-Elmer) High-throughput CCD imager using BODIPY for the rhodamine-labeled decapeptide probe polarization filter sets. During dispense, reagent bottles were kept submerged into 4 deg C water bath and all liquid lines were covered with aluminum foil to minimize probe and protein degradation. All screening operations were performed on a Kalypsys robotic system (Kalypsys, Inc., San Diego, CA) containing one RX-130 and two RX-90 anthropomorphic robotic arms. The timing and order of assay plates passing through the screening system were adjusted such that each compound library plate was assayed against the fluorescein- and rhodamine-labeled assay systems at immediately adjacent time points.
% is set by controls: 0 for no effect and ±100 for the full control effect.

Sequence of Breast cancer type 1 susceptibility protein (Homo sapiens) (P38398 whole entry, looked up): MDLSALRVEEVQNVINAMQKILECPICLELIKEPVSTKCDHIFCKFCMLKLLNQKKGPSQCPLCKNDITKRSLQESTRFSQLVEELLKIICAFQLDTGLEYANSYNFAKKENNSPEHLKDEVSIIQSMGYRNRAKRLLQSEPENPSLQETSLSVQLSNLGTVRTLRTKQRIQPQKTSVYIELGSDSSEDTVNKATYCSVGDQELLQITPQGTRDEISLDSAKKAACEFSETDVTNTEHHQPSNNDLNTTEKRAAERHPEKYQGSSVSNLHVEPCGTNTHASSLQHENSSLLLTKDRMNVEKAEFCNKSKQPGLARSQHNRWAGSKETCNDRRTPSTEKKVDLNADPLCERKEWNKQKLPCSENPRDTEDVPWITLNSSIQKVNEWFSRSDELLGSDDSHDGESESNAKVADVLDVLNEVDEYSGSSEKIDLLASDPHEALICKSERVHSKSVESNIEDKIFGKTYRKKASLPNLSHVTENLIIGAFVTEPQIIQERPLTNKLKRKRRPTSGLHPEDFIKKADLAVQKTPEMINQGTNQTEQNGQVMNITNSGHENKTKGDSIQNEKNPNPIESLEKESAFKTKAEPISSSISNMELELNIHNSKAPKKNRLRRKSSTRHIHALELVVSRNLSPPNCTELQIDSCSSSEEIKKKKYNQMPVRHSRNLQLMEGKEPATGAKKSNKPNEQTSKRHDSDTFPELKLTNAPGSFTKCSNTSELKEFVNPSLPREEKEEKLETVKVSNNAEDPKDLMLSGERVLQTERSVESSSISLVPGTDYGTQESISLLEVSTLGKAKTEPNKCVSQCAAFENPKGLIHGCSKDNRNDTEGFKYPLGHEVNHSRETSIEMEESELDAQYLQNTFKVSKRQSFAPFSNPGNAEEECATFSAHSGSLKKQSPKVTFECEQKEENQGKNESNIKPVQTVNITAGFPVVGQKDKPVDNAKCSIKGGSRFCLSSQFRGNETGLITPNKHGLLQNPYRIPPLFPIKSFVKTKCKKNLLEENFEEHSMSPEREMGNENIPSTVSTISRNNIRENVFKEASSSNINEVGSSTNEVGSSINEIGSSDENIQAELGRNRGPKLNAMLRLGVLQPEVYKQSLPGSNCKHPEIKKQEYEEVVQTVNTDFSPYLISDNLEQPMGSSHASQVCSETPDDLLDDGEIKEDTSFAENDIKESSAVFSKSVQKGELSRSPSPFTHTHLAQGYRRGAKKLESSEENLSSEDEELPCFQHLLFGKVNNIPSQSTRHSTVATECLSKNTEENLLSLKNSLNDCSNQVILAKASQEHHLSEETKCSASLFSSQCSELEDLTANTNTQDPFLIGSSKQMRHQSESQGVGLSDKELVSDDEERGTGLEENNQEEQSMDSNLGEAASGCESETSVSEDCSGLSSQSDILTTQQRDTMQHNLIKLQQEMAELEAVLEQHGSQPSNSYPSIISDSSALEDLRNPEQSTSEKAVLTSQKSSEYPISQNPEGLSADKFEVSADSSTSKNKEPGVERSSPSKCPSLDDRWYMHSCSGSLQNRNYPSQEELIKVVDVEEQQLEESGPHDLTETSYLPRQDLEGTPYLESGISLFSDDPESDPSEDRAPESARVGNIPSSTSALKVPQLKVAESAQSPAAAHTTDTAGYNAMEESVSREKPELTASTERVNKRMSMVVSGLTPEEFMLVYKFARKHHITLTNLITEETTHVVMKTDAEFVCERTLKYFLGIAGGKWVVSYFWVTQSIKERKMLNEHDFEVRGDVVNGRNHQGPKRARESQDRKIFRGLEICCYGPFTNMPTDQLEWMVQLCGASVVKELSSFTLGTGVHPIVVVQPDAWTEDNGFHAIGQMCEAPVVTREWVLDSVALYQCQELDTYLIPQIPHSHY

| SMILES | activity change, negative = inhibition |
| --- | --- |
| CO/N=C\[C@@H](C)[C@H](OCc1ccccc1)C(C)C | -2.08% [at 15.4 µM] |
| Cc1cccc(-c2cc(=O)c3cc(C)ccc3o2)c1 | -3.67% |
| Cc1cnc(NC(=O)CSc2nnc(-c3ccc(Cl)cc3Cl)n2N)s1 | 1.12% |
| CCn1nnc(NC(=O)c2cc(Cl)c(OC)c(Cl)c2)n1 | 0.626% |
| O=C(CSc1nnc2scc(-c3ccc(F)cc3)n12)NCc1ccco1 | -3.16% |
| O=C(CSc1nnc2ccccn12)c1ccccc1 | -0.613% |
| CN(C)/C=N/c1cc(=O)n(C)c(=O)n1CC1CC1 | 0.302% |
| CCn1c(CSc2nncn2-c2ccc(OC)cc2)nc2cc(S(=O)(=O)N(C)C)ccc21 | -0.0262% |
| Cc1ccc(C(=O)Nc2nnc(-c3ccncc3)s2)o1 | -0.503% |
| CCCN(CCC)C(=O)C1c2ccccc2Oc2ccccc21 | -2.75% |
| O=C(NCCc1ccco1)c1nn(Cc2ccccc2)c(=O)c2ccccc12 | -1.11% |
| COC(=O)c1c(NC(=O)CSc2nncs2)sc2c1CCCCC2 | -0.0838% |
| CCOC(=O)N1CCN(C(=O)c2nn(-c3ccc(C)cc3)c(=O)c3c2c2ccccc2n3C)CC1 | 0.678% |
| CCOC(=O)c1nnn(CC(=O)Nc2cccc(F)c2)c1C(=O)OCC | -0.331% |
| CCC1=C(OC(=O)N(CC)CC)N2C(=O)OC(=NCC3CC3)[C@]2(C)[C@H]2C1=CC[C@H]1C(=O)N(CC(=O)OC)C(=O)[C@H]12 | -1.92% |
| COc1ccc(C(=O)NCc2cn3ccccc3n2)cc1 | 0.842% |
| COc1cccc(-c2cc(NCCc3c[nH]c4ccc(OC)cc34)ncn2)c1 | -0.197% |
| COCCNC(=O)CSc1nc2c(n1-c1ccccc1)CCCC2 | 0.0626% |
| COc1ccccc1N=C1SC(C)CN1C(=O)C1CCC1 (centres undefined) | 1.07% |
| Cc1ccc2[nH]c3c(c2c1)CN(C(=O)CN1CCN(c2ccccc2)CC1)CC3 | -1.58% |
| CC(NC(=O)c1cc(-c2ccccc2)on1)c1ccccc1 (centres undefined) | -1.69% |
| O=S(=O)(c1cccs1)N1CCN(Cc2ccccc2)CC1 | 0.716% |
| CCCC(=O)Nc1nnc(CC(=O)OCC)s1 | -0.653% |
| N#CC1=C(SCc2ccccc2)NC(=O)C(C#N)C12CCCC2 (centres undefined) | 0.43% |
| Cc1cc(N(C)C)cc(C)[n+]1[O-] | -0.606% |
| CC(C)(C)NC(=O)c1cc(NC(=O)c2ccco2)cc(NC(=O)c2ccco2)c1 | 0.733% |
| Cc1ccc2nc(NC(=O)C3CCN(S(=O)(=O)c4ccc5c(c4)oc(=O)n5C)CC3)sc2c1 | 0.323% |
| COC(=O)[C@@H]1C[C@@]2(O)[C@H](O)[C@H](O)[C@H](O)C[C@H]2N1Cc1ccc(C)s1 | -0.918% |
| COC(=O)Nc1nc2ccc(Sc3ccccc3)cc2[nH]1 | inactive |
